Source: PubChem BioAssay (National Center for Advancing Translational Sciences (NCATS))
The list is not random: actives were taken first. Their share in the collection is about 2.4%.
D2 PAM-1 = potentiates the human D2 dopamine receptor allosterically; DiscoveRx D2 beta-arrestin cells, luminescence, 90 min; 100% = 57 uM dopamine signal; potentiation, % (no concentration beside the values); 0.23% of 360,000 active; AID 624464; in the data active = potentiation above about 50%; inconclusive = mostly about 30% to 49%
Target sequence (P14416 whole entry, looked up): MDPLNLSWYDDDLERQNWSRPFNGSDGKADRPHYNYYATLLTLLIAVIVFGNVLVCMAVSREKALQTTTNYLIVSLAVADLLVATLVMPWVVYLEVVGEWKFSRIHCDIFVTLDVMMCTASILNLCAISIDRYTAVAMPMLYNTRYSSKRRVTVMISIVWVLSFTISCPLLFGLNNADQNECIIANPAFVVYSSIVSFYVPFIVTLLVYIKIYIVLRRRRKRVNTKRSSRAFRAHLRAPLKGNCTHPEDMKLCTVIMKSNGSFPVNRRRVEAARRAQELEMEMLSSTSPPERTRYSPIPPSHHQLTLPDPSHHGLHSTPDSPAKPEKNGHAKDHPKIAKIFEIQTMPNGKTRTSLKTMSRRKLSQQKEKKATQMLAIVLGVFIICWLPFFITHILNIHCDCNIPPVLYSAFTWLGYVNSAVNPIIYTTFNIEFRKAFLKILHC
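PathHunter D2 cells, attached overnight at 37 deg C, received compound in DMSO plus dopamine at EC20 (50 nM final) for 90 min at 37 deg C. Beta-arrestin recruitment was read as luminescence after 1 h with detection reagent at ambient temperature.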
D2 PAM-2 = positive allosteric modulators of human D2 dopamine receptor. HEK293 T-REx D2, calcium flux, EC20 dopamine potentiation. potentiation, % at 10 µM. 0.34% of 340,000 active;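 active = potentiation over 3 SD above the plate norm, cut at about 30% in these data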
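Primary screen. Calcium kinetics in induced HEK293 T-REx D2 cells: compound pre-addition 180 s, EC20 dopamine, 180 s more.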
D2 ag-1 = agonists of human D2 dopamine receptor (beta-arrestin). P14416. DiscoveRx PathHunter D2 beta-arrestin, luminescence, 90 min; 100% = 57 uM dopamine signal. activation, % (no concentration beside the values). 0.084% of 360,000 active; in the data active = activation above about 40%; inconclusive = between about 15% and that limit
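Agonist mode: compounds alone added to overnight-plated D2 PathHunter cells for 90 min at 37 C, with 57 uM final dopamine (EC100) defining full response. Beta-arrestin recruitment detected by chemiluminescent reagent, read after 1 h at ambient temperature.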
D2 antagonist = antagonizes the human D2 dopamine receptor; HEK293 TREx D2 cells, calcium flux, dopamine EC80; inhibition, % at 10 µM; 2% of 340,000 active; in the data active = inhibition above about 30%; inactive = below that, where a call was filed
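Compounds are added to dye-loaded, induced HEK293 T-REx cells coupled to calcium release via D2; after a 3 min kinetic read an EC80 dopamine stimulus is given and fluorescence is recorded for 3 more min.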
D2 ag-2 = activates the human D2 dopamine receptor. activation, % at 2 µM. HEK293 T-REx D2 cells, calcium flux agonist mode. P14416. 0.53% of 340,000 active;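 active = activation over 3 SD above normal in the single-dose calcium agonist read, cut at about 30% in these data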
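HEK293 Trex D2 cells, tetracycline-induced, o/n 30 C 5% CO2; no-wash Ca dye, RT 30–90 min; 10-cycle baseline, 23 nl cpd added, kinetic Ca read 180 s; agonist hits = positive Ca response.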
Of the large screens only hits and unclear results are named; the others gave an inactive call.

COCCCn1c(=O)c2sccc2n(Cc2cccc(F)c2)c1=O	none
O=Cc1ccc(OCC(=O)NCC2CCCO2)cc1 (stereo unspecified)	D2 antagonist 30.1
CSc1ccc(CN2CCCC(CNC(=O)c3ccc(F)cc3)C2)cc1 (stereo unspecified)	D2 antagonist 40.7
O=C(CCN1CCN(c2ccccc2F)CC1)c1ccc(Br)cc1	D2 antagonist 34
Cc1cccc(C(=O)Nc2ccc(N3CCC(N4CCCCC4)CC3)c(C(=O)O)c2)c1	none (no result: D2 PAM-1, D2 ag-1, D2 antagonist)
Cc1nc2ccc(S(=O)(=O)NC(CC(C)C)C(=O)NCc3ccc(Cl)cc3)cc2s1 (stereo unspecified)	none (no result: D2 PAM-1, D2 ag-1, D2 antagonist)
N#Cc1cc(C(=O)c2cc(F)ccc2O)cn(-c2nccs2)c1=O	D2 antagonist 34.2, D2 ag-2 116.4
C/C(CCc1ccccc1)=N\NC(=S)NCCc1ccccc1	D2 PAM-2 31
Cc1ccc(CC(=O)Nc2c(C(=O)N3CCN(c4ccccc4F)CC3)oc3ccccc23)cc1	none (no result: D2 PAM-1, D2 ag-1, D2 antagonist)
Cn1c(SCc2ccc(Br)cc2)nc2ccccc2c1=O	none
COc1cc2ccccc2cc1C(=O)OCC(=O)c1c(N)n(C)c(=O)n(C)c1=O	D2 antagonist 52
O=C1C2CCCCN2C(=O)N1CCN1CCN(c2ccc(F)cc2)CC1 (stereo unspecified)	none (no result: D2 PAM-2, D2 antagonist, D2 ag-2)
O=C(CCN1CCC(c2ccccc2)C1)c1ccc2c(c1)OCCO2 (stereo unspecified)	D2 antagonist 86.7
COc1ccc(-c2cn[nH]c2-c2ccc(OCc3ccc(F)cc3)cc2O)cc1OC	D2 antagonist 45
CC(C)(C)OC(=O)N1CCC(c2c(C(=O)NC3CCCCC3)cnn2-c2cccc(Cl)c2)CC1	none (no result: D2 PAM-1, D2 ag-1, D2 antagonist)
CCCCc1nc(N2CCN(C(=O)c3ccco3)CC2)c(C#N)c2c1CCCC2	D2 antagonist 31
Cc1nc2c(o1)C(=O)c1ccccc1C2=Nc1ccccc1	D2 PAM-1 51.2, D2 ag-1 inconclusive (no result: D2 PAM-2, D2 antagonist, D2 ag-2)
N/C(Cn1cncn1)=N\OC(=O)c1ccc(Cl)cc1Cl	none
Cc1ccccc1NC(=O)c1ccccc1NC(=O)c1ccco1	none
COc1cccc(-n2nnc3c(=O)n(CC(=O)OCc4ccccc4)cnc32)c1	D2 PAM-2 50
COc1ccccc1CCNC(=O)C(C)Sc1nc(-c2ccccc2)cc(C(F)(F)F)n1 (stereo unspecified)	none (no result: D2 PAM-1, D2 ag-1, D2 antagonist)
CCC(=O)N1CCN=C1SCc1ccc(Cl)cc1	D2 PAM-2 30.4
CCN1CCc2c(sc(-n3cccc3)c2C(CCC(C)C)NC(=O)NCCC(=O)OC)C1 (stereo unspecified)	none (no result: D2 PAM-1, D2 ag-1, D2 antagonist)
CCCCNc1nc2ccccc2n1CC(=O)N1CCc2ccccc2C1	D2 antagonist 52.9
CN1CCN(C2=Cc3ccccc3Sc3cc(F)c(F)cc32)CC1	none
COc1ccccc1N1CCN(C2CCCN(Cc3c(F)cccc3F)C2)CC1 (stereo unspecified)	D2 antagonist 53.1
COc1ccc(OC)c(CCNC(=O)c2ccc(NC3=NC4CS(=O)(=O)CC4S3)cc2)c1 (stereo unspecified)	D2 antagonist 34
Cc1ccc(C2=CC(=O)C[C@H](c3ccc(F)cc3)C2)cc1	none
CCOC(=O)Cn1c(=O)oc2cc(S(=O)(=O)N3CCN(c4ccc(Cl)cc4)CC3)ccc21	none (no result: D2 PAM-1, D2 ag-1, D2 antagonist)
Cn1c(=O)c2ccccc2n(Cc2ccccc2Cl)c1=O	D2 antagonist 34
O=C(NN=C1CCCC1)c1cc(-c2ccccc2)n[nH]1	none (no result: D2 antagonist, D2 ag-2)
O=S(=O)(NCC1CCN(Cc2ccccc2)CC1)c1ccccc1C(F)(F)F	D2 antagonist 54
Cc1ccc(N2CC(NC(=O)c3cccs3)CC2=O)cc1C (stereo unspecified)	none (no result: D2 PAM-1, D2 ag-1, D2 antagonist)
O=C(Nc1cccnc1Cl)c1cc(-c2ccc(F)cc2)on1	D2 PAM-2 34.0
CN(CCNC(=O)c1cn(C)c2ccc(S(=O)(=O)N(C)C)cc2c1=O)CCc1ccccc1	D2 antagonist 45
O=C(NCc1ccc(F)cc1)C1CCN(S(=O)(=O)c2cccc3nonc23)CC1	D2 PAM-2 32
COc1ccc(-c2nc(CN3CCC(C(=O)NCCCOC(C)C)CC3)c(C)o2)cc1OC	none (no result: D2 PAM-1, D2 ag-1, D2 antagonist)
CC1(C)CC(=O)c2sc(NS(=O)(=O)c3ccccc3)nc2C1	none
CC(=O)c1c(-c2ccccc2)c2cc(Cl)ccc2[nH]c1=O	D2 antagonist 75
CCOC(=O)c1cccc(NC(=O)c2cc3c(=O)n(C)c4ccccc4c3n2C)c1	none (no result: D2 PAM-1, D2 ag-1, D2 antagonist)
Cc1ccc(C)c(NC(=O)Cn2c(=O)n(CCCS(=O)(=O)C3CCCCC3)c(=O)c3ccccc32)c1	none (no result: D2 PAM-1, D2 ag-1, D2 antagonist)
O=C(c1ccccc1)c1c2c(cc3sc4ccccc4[n+]13)-c1cccc3cccc-2c13	D2 antagonist 44, D2 ag-2 60
Cc1ccc(C)c(Nc2nn3c(=O)c4ccc(C(=O)NCc5cccs5)cc4nc3s2)c1	none (no result: D2 PAM-1, D2 ag-1, D2 antagonist)
COc1cccc(C(=O)CC2(O)C(=O)Nc3ccc(Cl)cc32)c1 (stereo unspecified)	none (no result: D2 PAM-1, D2 ag-1, D2 antagonist)
CCCCCOc1ccc(C(=O)N(Cc2ccccc2)C2CCS(=O)(=O)C2)cc1 (stereo unspecified)	none (no result: D2 PAM-1, D2 ag-1, D2 antagonist)
CCOC(=O)N1CCC(Nc2c(Nc3ccc(C)c(C)c3)c(=O)c2=O)CC1	D2 antagonist 57.0
CCCN1C(=O)/C(=C/c2c(N3CCNC(=O)C3CC(=O)OC)nc3c(C)cccn3c2=O)SC1=S (stereo unspecified)	D2 antagonist 43, D2 ag-2 55 (no result: D2 PAM-1, D2 ag-1)
CCOC(=O)C1C(=O)NC(c2ccccc2)=NC1c1cccc(Br)c1 (stereo unspecified)	D2 antagonist 55
CCOc1ccc(NC(=O)C2CC(=O)NC(=Nc3ccc(Cl)c(Cl)c3)S2)cc1 (stereo unspecified)	none (no result: D2 PAM-1, D2 ag-1, D2 antagonist)
COc1ccc(-c2noc(-c3cccc(OC)c3OC)n2)cc1	none (no result: D2 PAM-1, D2 ag-1, D2 antagonist)
O=C(NCCc1ccc(Cl)cc1)C1CCN(Cc2cc3ccccc3n2Cc2ccccc2)CC1	none (no result: D2 PAM-1, D2 ag-1, D2 antagonist)
CCN(C(=O)C1CCN(S(=O)(=O)c2ccc3c(c2)oc(=O)n3C)CC1)c1cccc(C)c1	D2 antagonist 39
CCN(CC)C(CNS(=O)(=O)c1ccc(Cl)cc1)c1ccccc1 (stereo unspecified)	D2 antagonist 39.3
COc1ccccc1CCNC(=O)Cc1c(C)c2cc(Cl)c(O)cc2oc1=O	none (no result: D2 PAM-1, D2 ag-1, D2 antagonist)
COC(=O)c1cc2oc3ccccc3c2n1Cc1c(C)cc(C)cc1C	none (no result: D2 PAM-1, D2 ag-1, D2 antagonist, D2 ag-2)
O=C(CCN1C(=O)c2ccccc2Sc2ncccc21)Nc1ccc(F)cc1	none (no result: D2 PAM-1, D2 ag-1, D2 antagonist, D2 ag-2)
Cc1ccc(OCC(=O)O/N=C(\N)Cc2cccs2)cc1C	none (no result: D2 PAM-2, D2 antagonist, D2 ag-2)
CCCCN(C)C(=O)c1nc2ccccn2c1CN1CCN(c2cnccn2)CC1	none
CCc1ccc(S(=O)(=O)N2CCN(c3ccc(Cl)c(Cl)c3)CC2)cc1	none (no result: D2 PAM-1, D2 ag-1, D2 antagonist)
COc1ccc(N=Nc2nc3cc(Br)c(Br)cc3n2C)c(OC)c1	D2 ag-2 33
CCCCCn1c(=O)c(C(=O)OCC)c(O)c2ccccc21	none
CC1CCC(=O)N(CCSc2ccccc2)CC1 (stereo unspecified)	D2 antagonist 33
CCOc1ccccc1NC(=O)c1cccc(NC2=NC3CS(=O)(=O)CC3S2)c1 (stereo unspecified)	none
CCC(=O)N1c2ccc(S(=O)(=O)NCc3ccc(F)cc3)cc2CC1C (stereo unspecified)	none (no result: D2 PAM-1, D2 ag-1, D2 antagonist)
CCCCC(Sc1nc(N)c(NC(=O)c2ccc(OCC)cc2)c(=O)[nH]1)C(=O)O (stereo unspecified)	D2 PAM-2 31.2
